Activity calls are given as the source filed them.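 Rule for the calls, unless noted: active = inhibition of the reporter signal at or above 50%; inactive = inhibition below 50%.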
Experiments:
[1] = inhibitors of TNFa-induced NFkB p65 translocation, primary screen, imaging, HUVEC, MLSMR starter and 10KST1 sets (AID 438;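 active = inhibition above 20% together with a positive visual image hit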;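 note: compound added about 3h40 before a 20 min TNFalpha stimulation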;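 for inhibition: signal is the nuclear over cytoplasmic p65 intensity ratio per well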); conditions: HUVEC TNFa-induced p65 nuclear translocation; cell count: measured here: nuclei count (cytotoxicity indicator), at 2.08 µM; inhibition: at 2 µM, stronger effect = higher value, 0% TNFa-plus-vehicle, 100% no-TNFa wells
[2] = reduction of polyQ htt aggregates in cells – imaging, exon1htt(103Q)mCFP cells, high-content imaging, primary screen (AID 483;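 active = visual image review flags a hit and inhibition of aggregation exceeds 20%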;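 note: compound exposure lasted 3 days before fixation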;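 for nuclei count: percent of the per-plate median nuclei count of sample wells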); conditions: exon1htt(103Q)mCFP cell line, aggregate imaging, at 2 µM; inhibition of aggregation: stronger effect = higher value; nuclei count: measured here: cell count, toxicity
[3] = endothelial E-selectin expression blockers – imaging, HUVEC, immunofluorescence, MLSMR starter and 10KST1 sets, primary screen (AID 487;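 active = visually confirmed hit in the image check and inhibition above 20%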;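 for inhibition: signal is fraction of cell area covered by stained E-selectin grains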;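 for nuclei count: 100% = median nuclei count of all wells on the same plate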); conditions: HUVEC TNFalpha-induced E-selectin immunofluorescence imaging, at 2 µM; inhibition: stronger effect = higher value; nuclei count: measured here: cell number, toxicity
[4] = biological target: Voltage-gated potassium channel subunit beta-2 (Rattus norvegicus) (UniProt P62483); experiment: inhibitors of rat Kvbeta2 reductase activity – biochemical, NADPH fluorescence, primary screen (AID 622;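 active = fluorescence slope higher than the sample average by over 3 SD, cut at about -0.22 in these data, passing the limit was not always enough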;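 note: slope of raw intensity against log time taken from 70 to 1610 s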); conditions: recombinant KvBeta, 4-cyanobenzaldehyde reduction, at 10 µM, stronger effect = higher value
Chain of Voltage-gated potassium channel subunit beta-2 (Rattus norvegicus) (P62483 whole entry, looked up): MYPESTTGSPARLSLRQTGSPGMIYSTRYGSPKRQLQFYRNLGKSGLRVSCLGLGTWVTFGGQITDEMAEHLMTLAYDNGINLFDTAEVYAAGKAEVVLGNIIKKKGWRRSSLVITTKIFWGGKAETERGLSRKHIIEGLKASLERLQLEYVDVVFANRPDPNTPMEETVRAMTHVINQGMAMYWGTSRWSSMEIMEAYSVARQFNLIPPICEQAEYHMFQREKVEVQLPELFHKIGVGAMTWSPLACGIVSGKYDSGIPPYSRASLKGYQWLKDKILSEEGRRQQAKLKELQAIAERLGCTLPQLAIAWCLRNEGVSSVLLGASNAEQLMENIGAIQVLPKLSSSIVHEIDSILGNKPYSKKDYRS

[5] = biological target: Voltage-gated potassium channel subunit beta-2 (Rattus norvegicus) (UniProt P62483); experiment: enhancers of rat Kvbeta2 NADPH turnover – biochemical, NADPH fluorescence, primary screen (AID 623;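 active = NADPH fluorescence slope more negative than the mean of all samples by about 3 SD, 99.7% confidence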;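 note: fluorescence intensity change per second fitted from 20 to 320 s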); conditions: Recombinant KvBeta, NADPH fluorescence decrease slope, 10 min; at 10 µM; stronger effect = lower value
[6] = biological target: Alpha-2C adrenergic receptor (Homo sapiens) (UniProt P18825); experiment: compounds altering alpha2C-coupled GIRK flux – cell-based, HEK293 alpha2C/GIRK1/2, thallium flux, primary screen (AID 624;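 active = fluorescence slope after compound addition differing from the mean of all screened samples at 99.7% confidence, in either direction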;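 note: slope of fluorescence ratio to pre-addition baseline per second over 15 to 24 s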); conditions: thallium flux BTC fluorescence, at 10 µM, actives lie on both sides
Chain of Alpha-2C adrenergic receptor (Homo sapiens) (P18825 whole entry, looked up): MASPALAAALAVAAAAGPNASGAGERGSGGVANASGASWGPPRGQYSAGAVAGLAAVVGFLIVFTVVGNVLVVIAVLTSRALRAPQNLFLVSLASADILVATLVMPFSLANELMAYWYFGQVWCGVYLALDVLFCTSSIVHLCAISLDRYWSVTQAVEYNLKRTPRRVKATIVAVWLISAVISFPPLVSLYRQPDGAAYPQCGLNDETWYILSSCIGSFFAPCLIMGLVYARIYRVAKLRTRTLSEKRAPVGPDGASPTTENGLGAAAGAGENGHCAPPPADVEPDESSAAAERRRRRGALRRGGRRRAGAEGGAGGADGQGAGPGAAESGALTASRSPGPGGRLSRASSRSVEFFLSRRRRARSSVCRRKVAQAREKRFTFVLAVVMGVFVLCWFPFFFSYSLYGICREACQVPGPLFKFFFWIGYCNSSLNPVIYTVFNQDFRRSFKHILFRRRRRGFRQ

[7] = blockers of RIG-like receptor reporter activation – cell-based, Sendai virus stimulus, luciferase, 10K MLSCN set, TLR/RLR signaling modifier project, primary screen (AID 602276;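 active = inhibition at or above 50% at 10 µM; inactive = inhibition below 50%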;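 note: firefly luciferase from ISG56 promoter only with Renilla not read in this screen; 0% = Sendai virus plus DMSO and 100% = medium plus DMSO without virus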); conditions: HEK293 RL24 IRF3 luciferase reporter, at 10 µM, stronger effect = higher value
[8] = TLR3 IRF3 reporter activation blockers – cell-based, poly I:C stimulus, luciferase, 10K MLSCN set, primary screen (AID 602277); conditions: HEK293-TLR3 RL24 IRF3 luciferase reporter, at 10 µM, stronger effect = higher value

| Compound | cell count [1] | inhibition [1] | inhibition of aggregation [2] | nuclei count [2] | inhibition [3] | nuclei count [3] | fluorescence slope [4] | NADPH fluorescence slope [5] | slope [6] | inhibition [7] | inhibition [8] |
| --- | --- | --- | --- | --- | --- | --- | --- | --- | --- | --- | --- |
| O=C(O)c1cc2nc(-c3ccc(F)cc3)cc(C(F)(F)F)n2n1 | 435 | 4.9% (inactive) | -0.7% (inactive) | 97.9% | 26.5% (inactive) | 110% | -0.385 (inactive) | -4.1e-05 (inactive) | 0.00272 (inactive) | 0.989% (inactive) | 19.6% (inactive) |
| CCc1nnc2c3cnn(-c4ccccc4)c3ncn12 | 402 | -2.9% (inactive) | -11.8% (inactive) | 103% | -25.5% (inactive) | 125% | -0.616 (inactive) | 7.6e-06 (inactive) | 0.00633 (inactive) | -19% (inactive) | -77% (inactive) |
| Clc1ss/c(=N\c2ccccn2)c1Cl | 623 | -6.5% (inactive) | -1.1% (inactive) | 112% | -39.9% (inactive) | 124% | -0.483 (inactive) | -0.000216 (inactive) | 0.0043 (inactive) | -8.89% (inactive) | -24% (inactive) |
| COc1cc2c(C#N)c(N3CCOCC3)nc(N)c2c(N)n1 | 694 | -7.8% (inactive) | -18.2% (inactive) | 117% | -22.5% (inactive) | 114% | -0.0448 (inactive) | -2.1e-06 (inactive) | 0.00579 (inactive) | 15.2% (inactive) | 46.9% (inactive) |
| CCOC(=O)c1ccc(NC(=O)CCc2c(C)nc3ncnn3c2C)cc1 | 402 | 1.9% (inactive) | -19.7% (inactive) | 107% | -138% (inactive) | 116% | -0.508 (inactive) | 6.6e-06 (inactive) | 0.00565 (inactive) | -2.81% (inactive) | 7.84% (inactive) |
| Cc1cc(Oc2ccc(Cl)cc2)nc(-c2ccccc2O)n1 | 612 | 11.3% (inactive) | 4.5% (inactive) | 73.2% | -13.1% (inactive) | 101% | -0.517 (inactive) | 3.7e-05 (inactive) | 0.00665 (inactive) | 3.04% (inactive) | -8.94% (inactive) |
| COc1ccc(CCNC(=O)c2ccc(N3CCCC3=O)cc2)cc1OC | 472 | -19% (inactive) | 43.9% (active) | 62.2% | -26% (inactive) | 89.1% | -0.453 (inactive) | -0.000105 (inactive) | 0.00604 (inactive) | 8.09% (inactive) | 20.6% (inactive) |
| COc1ccccc1NC(=O)CSc1nnc(CC(=O)Nc2ccccc2)n1C | 455 | 4.9% (inactive) | -6.2% (inactive) | 89.5% | -44% (inactive) | 103% | -0.442 (inactive) | 3.5e-06 (inactive) | 0.0033 (inactive) | 8.73% (inactive) | 20.7% (inactive) |
| CCN(CC(=O)NC1CCS(=O)(=O)C1)C(=O)C(c1ccccc1)c1ccccc1 (stereo not drawn) | 887 | 3.8% (inactive) | -12.1% (inactive) | 105% | -74.7% (inactive) | 130% | -0.261 (inactive) | -5e-05 (inactive) | 0.00562 (inactive) | 6.14% (inactive) | 5.12% (inactive) |
| Cn1c(-c2ccc(C(C)(C)C)cc2)n[nH]c1=S | 647 | -5.8% (inactive) | -4.8% (inactive) | 77.2% | 47.5% (inactive) | 79.7% | -0.46 (inactive) | -0.000112 (inactive) | 0.00619 (inactive) | -11.8% (inactive) | -25.2% (inactive) |
| CCN1C(=O)C(C(=O)Nc2ccc(OC)cc2)C2CC1(C)Oc1ccccc12 (stereo not drawn) | 489 | 4.3% (inactive) | -2% (inactive) | 104% | -4.8% (inactive) | 102% | -0.305 (inactive) | -5.8e-05 (inactive) | 0.0052 (inactive) | -34.3% (inactive) | -51.5% (inactive) |
| FC(F)(F)c1cccc(N2CCN(c3nnnn3-c3ccccc3)CC2)c1 | 394 | -3.8% (inactive) | -1.6% (inactive) | 96.2% | -98.2% (inactive) | 112% | -0.647 (inactive) | 1.2e-05 (inactive) | 0.00945 (inactive) | 10.2% (inactive) | 2.35% (inactive) |
| CC(C)COC(=O)C1C2C=CC3(CN(C(C)c4ccc(Br)cc4)C(=O)C13)O2 (stereo not drawn) | 477 | -10.8% (inactive) | 28.1% (inactive) | 78.4% | -32.2% (inactive) | 86.6% | -0.532 (inactive) | -3.6e-05 (inactive) | 0.00795 (inactive) | 11.4% (inactive) | 28.5% (inactive) |
| CSc1ccc(-c2nc(CSCC(=O)N3CCOCC3)c(C)o2)cc1 | 243 | 2.7% (inactive) | -6% (inactive) | 89.5% | -16.1% (inactive) | 101% | -0.523 (inactive) | -5.8e-05 (inactive) | 0.00525 (inactive) | -23.3% (inactive) | -88.4% (inactive) |
| Cc1cc(NC(=O)COC(=O)C2COc3ccccc3O2)no1 (stereo not drawn) | 734 | -5.3% (inactive) | -24.5% (inactive) | 106% | -15.9% (inactive) | 103% | -0.407 (inactive) | -7.6e-05 (inactive) | 0.00343 (inactive) | 7.14% (inactive) | 12.6% (inactive) |
| Cn1c(=O)c(=O)n(C)c2cc(S(=O)(=O)N3CCN(c4cccc(C(F)(F)F)c4)CC3)ccc21 | 334 | -2.2% (inactive) | -18.8% (inactive) | 107% | -12.6% (inactive) | 104% | -0.354 (inactive) | 1.2e-05 (inactive) | 0.00616 (inactive) | 1.46% (inactive) | 13.1% (inactive) |
| O=c1oc2ccccc2c2nccnc12 | 410 | 2.1% (inactive) | 2.2% (inactive) | 104% | -5.2% (inactive) | 107% | -0.456 (inactive) | -3.3e-05 (inactive) | 0.00253 (inactive) | 5.7% (inactive) | 27.5% (inactive) |
| CCN(CC)S(=O)(=O)c1ccc(S(=O)(=O)N(Cc2ccccn2)Cc2ccco2)cc1 | 322 | -0.8% (inactive) | -9.2% (inactive) | 112% | -68.2% (inactive) | 123% | -0.608 (inactive) | 6.2e-06 (inactive) | 0.00512 (inactive) | 6.58% (inactive) | 18.5% (inactive) |
| CCCCn1c(SCC(=O)N2CC(=O)Nc3ccccc32)nnc1-c1ccoc1C | 494 | -7.7% (inactive) | 15.6% (inactive) | 114% | -146% (inactive) | 174% | -0.534 (inactive) | -3.6e-05 (inactive) | 0.00478 (inactive) | 13.2% (inactive) | 19.3% (inactive) |
| Cc1nn(-c2ccc(Cl)cc2)c2sc(C(=O)N3CCN(c4ccccn4)CC3)cc12 | 571 | -3.6% (inactive) | 1.7% (inactive) | 95.6% | 42.5% (inactive) | 108% | -0.612 (inactive) | -2.4e-05 (inactive) | 0.011 (active) | 9.58% (inactive) | -7.18% (inactive) |
| CCCn1nc(NC(=O)c2cccs2)c2cc3cc(OC)ccc3nc21 | 630 | -6.8% (inactive) | -8% (inactive) | 104% | -20.4% (inactive) | 112% | -0.119 (inactive) | 2.2e-05 (inactive) | 0.00675 (inactive) | -4.8% (inactive) | -37.7% (inactive) |
| C=CCn1c(SCC(=O)c2cc(C)n(C(C)COC)c2C)nc2sc(C)c(C)c2c1=O (stereo not drawn) | 357 | 3% (inactive) | -8.9% (inactive) | 99.9% | -1.2% (inactive) | 100% | -0.459 (inactive) | 1e-05 (inactive) | 0.00515 (inactive) | 7.26% (inactive) | 22.9% (inactive) |
| CC(C)OC(=O)CN1C(=O)C(C)(C)Oc2ccc(C(=O)NC3CC3)cc21 | 537 | -6.7% (inactive) | 18% (inactive) | 104% | -11.5% (inactive) | 102% | -0.496 (inactive) | -7.2e-05 (inactive) | 0.00477 (inactive) | 14.5% (inactive) | 17.5% (inactive) |
| Cc1ccc(S(=O)(=O)Cn2nnnc2C(C(C)C)N2CCN(C(=O)c3ccco3)CC2)cc1 (stereo not drawn) | 400 | -0.4% (inactive) | 2.5% (inactive) | 100% | 6.9% (inactive) | 101% | -0.405 (inactive) | -4.2e-05 (inactive) | 0.00633 (inactive) | 11.4% (inactive) | 15.4% (inactive) |
| COC(=O)CCC(=O)Nc1cccc(Cl)c1 | 205 | 42.5% (active) | 5% (inactive) | 99.2% | -12.1% (inactive) | 94.4% | -0.593 (inactive) | -3.8e-05 (inactive) | 0.00629 (inactive) | 3.5% (inactive) | 17.1% (inactive) |
| CCn1c(=O)cc(OCC(=O)Nc2nc(C)cs2)c2ccccc21 | 809 | -1.7% (inactive) | -24.7% (inactive) | 90.4% | -54.6% (inactive) | 125% | -0.525 (inactive) | -3.4e-05 (inactive) | 0.00615 (inactive) | 7.74% (inactive) | 32.8% (inactive) |
| CC(C)OC(=O)CSc1nnc(-c2ccc(C(C)(C)C)cc2)n1N | 396 | -2.3% (inactive) | 4.2% (inactive) | 80.6% | -158% (inactive) | 210% | -0.469 (inactive) | -3.9e-05 (inactive) | 0.00343 (inactive) | 1.32% (inactive) | 14% (inactive) |
| COC(=O)c1ccccc1NC(=O)c1ccc(COc2ccccc2)o1 | 845 | -8.3% (inactive) | 6.6% (inactive) | 113% | -19.3% (inactive) | 114% | -0.63 (inactive) | -3.5e-05 (inactive) | 0.00572 (inactive) | -25.9% (inactive) | -60.3% (inactive) |

Reference: PubChem BioAssay
